CYP2C19 act: human CYP2C19 activators, primary screen, biochemical, luminescence; 96,000 tested, under 10 active; Cytochrome P450 2C19 (Homo sapiens), P33261; recombinant CYP2C19, luciferin-H EGE luminescence; hits give high values; 0 = fully inhibited enzyme, 1 = untreated enzyme; activation factor at 5 µM; AID 1025, 2008;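 active = activation factor of at least 2 at 5 µM in the primary screen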;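 also: 0 = wells with 2.5 mM tranylcypromine and 1 = vehicle-only wells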
CYP2C9 activ: human CYP2C9 activators, primary screen, biochemical, luminescence; recombinant CYP2C9, luciferin-H conversion; hits give high values; factor 1 = untreated enzyme, 0 = blocked; activation factor at 5 µM; hit rate 1.4% among 96,000;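 active = activation factor of 2 or more for CYP2C9 at a 5 µM dose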;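 also: 0 = sulfaphenazole-blocked wells and 1 = vehicle-only wells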
CYP2C9 inh: blockers of cytochrome P450 2C9 activity – biochemical, luminescence, ADME assay, primary screen | P11712 | CYP2C9 Supersomes, luciferin-H conversion | inhibition, % at 5 µM | hit rate 20% among 96,000 | AID 777, 2007;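 active = blocking of liver enzyme CYP2C9 beyond about 50% at 5 µM, limit read from the data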
CYP2C19 inhib: blockers of cytochrome P450 2C19 activity – biochemical, luminescence, ADME assay, primary screen. P33261. CYP2C19 Supersomes, luciferin-H EGE luminescence, 30 min. inhibition, % at 5 µM. hit rate 21% among 96,000. AID 778, 2007;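 active = CYP2C19 inhibition above a set limit at 5 µM in the primary screen, cut at about 50% in these data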;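 also: plate controls were negative control wells for no effect and 2.5 mM tranylcypromine positive control for full effect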
Mac1 fbg inh: inhibitors of CD11b/CD18 adhesion to fibrinogen, primary screen, K562 cells, luminescence | ATPlite luminescence; Mn2+ added to activate the integrin | Integrin beta-2 (Homo sapiens) + Integrin alpha-M (Homo sapiens), P05107+P11215 | hit rate 0.54% among 93,000 | AID 1497, 2009 | inhibition, % at 10 µM;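 active = primary inhibition of 50% or more at 10 µM, then 40% or more on retest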
CD11b adhes enh: enhancers of CD11b/CD18 adhesion to fibrinogen, primary screen, K562 cells, luminescence; Integrin beta-2 (Homo sapiens) + Integrin alpha-M (Homo sapiens), P05107+P11215; ATPlite luminescence; activation, % at 10 µM; hit rate 0.07% among 93,000;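 active = 10 µM primary screen giving 50% or more activity, confirmed by 40% or more on retest at that dose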
Numbers without * were called inactive; nt = no result given. In the library only some 28% were active in any assay of this set; here they are far more common.

SMILES	CYP2C19 act	CYP2C9 activ	CYP2C9 inh	CYP2C19 inhib	Mac1 fbg inh	CD11b adhes enh
O=c1oc2c(CN3CCCCC3)c(O)ccc2cc1-c1nc2ccccc2[nH]1	0.5	0.5	52.5*	54.0*	-14.5	0.5
CCOC(=O)c1oc2nc(CC(C)C)c3c(c2c1N)CCC3	0.8	1.1	-9.1	23.0	nt	nt
COc1cc(C)ccc1OCCCOc1ccccc1Cl	0.6	0.9	5.7	36.2	5.0	4.8
Cc1cc(C)c2c3c(sc2n1)C(c1cccc(F)c1)C(C#N)=C(N)O3 (stereo not drawn)	0.8	0.6	45.0	22.7	8.4	-0.4
COc1ccc(CC(=O)Nc2ccc3c(c2)CCC3)cc1	nt	nt	nt	nt	-5.0	-2.4
Cc1ccc(S(=O)(=O)c2c(N)n(/N=C/c3ccco3)c3nc4ccccc4nc23)cc1	0.3	0.2	83.7*	68.4*	8.3	2.0
Cc1cc(-c2nsc(=O)o2)c(S(C)(=O)=O)s1	0.9	0.8	16.6	9.6	nt	nt
COc1ccc2c(c1OC)C(=O)N1c3ccccc3C(=O)N(c3ccc(F)cc3)C21 (stereo not drawn)	1	1	-0.5	-0.1	3.0	0.3
O=C(Nc1ccc2c(c1)OCO2)C(c1ccc(Cl)cc1)N1CCN(C(=O)c2ccco2)CC1 (stereo not drawn)	0.3	0.1	94.7*	75.0*	6.8	0.9
CC1CCCN(C(c2cccs2)c2nnnn2Cc2ccccc2)C1 (stereo not drawn)	0.1	0.7	26.9	85.8*	-2.3	-3.6
Cc1noc(C)c1CSc1nc2ccccc2n1CCc1ccccc1	0.4	0.4	61.7*	63.0*	5.4	6.6
COc1ccccc1NC(=O)C1=C(C)NC(SCC(=O)c2ccccc2)=C(C#N)C1c1ccco1 (stereo not drawn)	0.5	0.2	78.4*	54.8*	-12.4	83.6
CCC(C)(C)n1nnnc1C(c1ccc(C)cc1)N1CCN(Cc2cccnc2)CC1 (stereo not drawn)	0.8	0.9	11.5	17.4	5.7	1.3
COC(=O)C1=[N+]([O-])OC(C(=O)OC)C1c1c[nH]c2ccccc12 (stereo not drawn)	0.8	0.9	13.0	20.8	4.6	-3.6
O=C(c1cccs1)N1CCN(CCc2ccccc2)CC1	0.2	0.6	42.8	79.3*	-0.8	10.6
COC(=O)C1=C(N)Oc2cc(C)[nH]c(=O)c2C1c1ccncc1 (stereo not drawn)	0.5	0.5	51.0*	48.6	-2.8	-3.4
CC1CCC(NC(=O)C2c3ccccc3C(=O)N2CCCN2CCOCC2)CC1 (stereo not drawn)	1.1	0.9	8.0	-5.0	-0.4	0.1
Cc1c(C(=O)N2CCOCC2)[nH]c2c1C(=O)CC(c1ccc(Cl)cc1)C2 (stereo not drawn)	0.9	0.3	66.1*	14.5	nt	nt
COc1ccc(NC(=S)NCc2ccco2)cc1	0.7	0.9	7.3	32.1	-11.3	-4.6
CSc1ccccc1NC(=O)Cn1c(-c2cscn2)nc2ccccc21	0	0.2	78.5*	98.5*	-18.5	3.2
O=C(CSc1oc(-c2cccs2)nc1S(=O)(=O)c1ccc(F)cc1)NCC1CCCO1 (stereo not drawn)	0.4	0.5	49.9	64.4*	-15.9	2.7
COCc1cc(C)nc(NCCc2ccccc2)c1C#N	0.5	1	4.2	51.5*	-9.0	3.6
COc1cc(C2c3c(oc4ccccc4c3=O)C(=O)N2c2ccc(C)cn2)ccc1O (stereo not drawn)	0.9	0.3	68.1*	8.7	3.5	-4.5
CCC(C)c1ccc(NC(=O)C2CC2)cc1 (stereo not drawn)	1	1	2.4	4.3	-44.7	3.7
Cc1ccc(NC(=O)NC(=O)CSc2nnc(-c3ccc(Cl)cc3Cl)n2N)c(C)c1	nt	nt	nt	nt	29.3	-1.9
SMILES	CYP2C19 act	CYP2C9 activ	CYP2C9 inh	CYP2C19 inhib	Mac1 fbg inh	CD11b adhes enh
COc1cccc(CN(C(=O)Cc2c[nH]c3ccccc23)C(C(=O)NC2CCCCC2)c2cccs2)c1 (stereo not drawn)	0.1	0	97.9*	94.0*	1.3	-4.5
COc1ccccc1N1CCN(C(=O)C2CCN(S(=O)(=O)c3ccc(F)cc3)CC2)CC1	1	0.9	5.0	0.0	10.7	-3.7
Cc1cc(Cl)c(S(=O)(=O)N2CCCCCC2)cc1OCC(N)=O	0.9	1.9	-86.6	12.0	9.9	-0.5
COc1ccc(NC(=O)Cn2nnc(-c3ccccc3F)n2)cc1Cl	1.1	1.1	-6.2	-8.8	-2.6	2.7
COc1ccc(OC)c(C(C)NC(C)=O)c1 (stereo not drawn)	1.1	1.2	-15.2	-9.6	-9.0	-3.0
CCCCNC(=O)c1onc(CSc2cccc(C)c2)c1C(=O)O	0.9	0.2	75.9*	10.2	5.1	-3.5
COc1cc(OC)cc(C(=O)N(Cc2nc(-c3cccc(C)c3)no2)C(C)C)c1	0.1	0.1	94.6*	85.7*	11.2	-0.3
CC1(C)NC(=O)N(CC(O)CN2CCCC2)C1=O (stereo not drawn)	1.1	1.1	-10.1	-6.3	-19.1	0.3
O=C(CNC(=O)OCc1ccccc1)NCC(=O)N1CCCC1C(=O)OCc1ccccc1 (stereo not drawn)	1	0.9	5.0	-0.5	3.0	-1.2
CCOC(=O)NC(Nc1ccc(S(N)(=O)=O)cc1)(C(=O)OCC)C(F)(F)F (stereo not drawn)	0.9	1	-1.2	8.0	-5.5	-0.3
COc1ccccc1N1CCN(C(=O)c2ccc(Br)s2)CC1	0	0.1	88.6*	99.0*	-0.8	0.1
CCOc1ccc(NC(=O)c2ccccc2NC(=O)CN(C)CC(=O)Nc2ccc(C)cc2)cc1	0.1	0	96.6*	93.8*	11.4	-0.1
CN=C(Nc1ccccc1)SC1CC(=O)N(c2ccc(C(=O)OC)cc2)C1=O (stereo not drawn)	0.6	0.3	68.2*	37.7	10.5	-4.4
Cc1ccc(S(=O)(=O)N=C2SCCCS2)cc1	0.6	2*	-103.5	36.7	-6.1	-0.9
Fc1ccc(-c2nc3c(Cl)cc(C(F)(F)F)cn3c2Cl)cc1	0.8	0.9	6.8	23.3	-19.7	0.5
COc1ccc(CC(=O)NCc2cccs2)cc1OC	0.6	1	-2.3	42.9	-18.7	-2.6
O=C(N/C=N/OCc1ccc(Cl)cc1Cl)NOCc1ncc(C(F)(F)F)cc1Cl	0	0.1	85.8*	96.9*	46.5	-4.9
CC1CCCCN1Cc1c(C#N)c2ccccc2n1C (stereo not drawn)	0.5	1	-2.2	52.4*	-2.8	1.8
CC(CNC(=O)C1CCCCC1C(=O)O)c1ccccc1 (stereo not drawn)	1.1	0.9	8.5	-6.7	3.2	-1.9
COc1ccccc1C1/C(=C(/O)c2ccc(C)cc2)C(=O)C(=O)N1CC(C)O (stereo not drawn)	1.1	0.9	9.0	-5.4	nt	nt
O=C(Nc1ccc(Cl)cn1)C1CCCN1S(=O)(=O)c1ccccc1 (stereo not drawn)	0.8	0.2	80.4*	21.6	1.3	-7.0
COc1ccc2c(c1)c1nnc(SCC(=O)N3C(C)CCCC3C)nc1n2C (stereo not drawn)	0.5	0.3	65.5*	48.9	nt	nt

Screening data deposited in PubChem BioAssay by Sanford-Burnham Center for Chemical Genomics.
